Most compounds without a hit are left out; they make up all but 18% or so of the library.
IL1B secr inh: inflammasome signaling inhibition, IL-1 beta readout. THP-1 LPS/ATP IL-1B secretion, AlphaLISA, 16 h; hits give low values. activity change, % at 57.5 µM. hit rate 4.7% among 360,000; in the data active means activity change below about -50%; inconclusive means mostly about -30% to -49%
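Secreted IL-1B measured by AlphaLISA bead assay after 16 h compound exposure of THP-1 cells; compounds (final up to 57.5 uM) added 1 h before LPS (250 ng/mL) and ATP (1.25 mM) stimulation; lower signal means less secretion.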
DT40 TDP1 CPT: growth inhibition of DT40 Tdp1-/-;hTDP1 cells with camptothecin (screen for TDP1 inhibitors); Potency, µM (titrated, usually from 46.2 µM), without a hit: top-dose activity change, negative = growth inhibition, usual class: inhibitors; chicken DT40 Tdp1-/-;hTDP1 cells + 20 nM CPT, ATP luminescence, 48 h; AID 686979; hit rate 12% among 420,000; further: potency means the concentration at half of the fitted maximal effect; nearly all actives have a fitted effect of over 55% in size
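Cell growth measured by CellTiter-Glo luminescence after a minimum 48 h, 37 C compound exposure with 20 nM CPT in Tdp1-knockout DT40 cells stably expressing hTDP1, seeded 400/well; qHTS titration format.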
Six1-Eya2 blk: blocks human Six1 binding to Eya2; Q15475+O00167; AlphaScreen GST-Six1/His-Eya2 binding, biochemical; hits give low values; activity change, % (no concentration beside the values); hit rate 0.56% among 360,000; in the data active means activity change below about -65%; inconclusive means mostly about -30% to -63%
Target sequence (O00167 whole entry, looked up): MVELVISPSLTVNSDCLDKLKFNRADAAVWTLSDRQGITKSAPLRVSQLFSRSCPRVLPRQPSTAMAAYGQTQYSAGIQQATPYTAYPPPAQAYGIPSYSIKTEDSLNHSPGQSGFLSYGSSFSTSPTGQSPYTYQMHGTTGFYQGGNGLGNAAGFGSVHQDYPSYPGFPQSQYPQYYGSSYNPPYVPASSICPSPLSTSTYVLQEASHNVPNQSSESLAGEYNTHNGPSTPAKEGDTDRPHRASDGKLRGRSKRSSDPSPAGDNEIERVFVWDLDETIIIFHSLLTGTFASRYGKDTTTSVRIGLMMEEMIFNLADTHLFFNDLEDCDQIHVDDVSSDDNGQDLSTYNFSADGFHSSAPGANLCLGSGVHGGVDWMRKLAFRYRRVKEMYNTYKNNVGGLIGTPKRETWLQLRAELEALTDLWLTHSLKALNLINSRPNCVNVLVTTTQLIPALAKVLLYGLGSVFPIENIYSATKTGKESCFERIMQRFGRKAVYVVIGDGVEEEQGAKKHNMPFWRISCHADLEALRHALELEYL
Target sequence (Q15475 whole entry, looked up): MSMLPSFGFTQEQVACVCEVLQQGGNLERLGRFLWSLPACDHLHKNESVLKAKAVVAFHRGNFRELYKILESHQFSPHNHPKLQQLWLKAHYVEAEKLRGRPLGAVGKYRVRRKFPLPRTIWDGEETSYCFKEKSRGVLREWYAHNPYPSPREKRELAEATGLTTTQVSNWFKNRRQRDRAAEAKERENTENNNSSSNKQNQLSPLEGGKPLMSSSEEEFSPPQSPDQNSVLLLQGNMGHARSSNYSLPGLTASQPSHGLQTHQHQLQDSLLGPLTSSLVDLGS
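Six1/Eya2 binding was read as AlphaScreen signal after compounds were pinned into GST-Six1 plus His-tagged Eya2 (5X stock 250/500 nM) in pH 8.0 Tris/NaCl/TCEP buffer, beads added, then incubated 1 h, 37 C, dark.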
DT40 TDP1 no CPT: qHTS for Inhibitors of human tyrosyl-DNA phosphodiesterase 1 (TDP1): qHTS in cells in absence of CPT | DT40 Tdp1-/- hTDP1 cells, no CPT, ATP luminescence, 48 h | Potency, µM (doses to about 46.2 µM), for the others: at the top dose activity change, negative = growth inhibition, hits mostly inhibitors | hit rate 15% among 420,000; further: potency means the concentration at half of the fitted maximal effect; nearly all actives have a fitted effect of over 55% in size
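DT40 Tdp1-/-;hTDP1 cells, no CPT (DMSO vehicle only), 400 cells/well; compounds pin-transferred; ≥48 hr, 37 °C; CellTiter-Glo 30 min RT dark, luminescence read.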
TDP1 block: blocks human tyrosyl-DNA phosphodiesterase 1; Potency, µM (series often up to 130 µM), for inactives: top-dose activity change, negative = inhibition, usual class: inhibitors; hit rate 0.28% among 350,000; recombinant TDP1, AlphaScreen DNA substrate cleavage; further: potency means the concentration at half of the fitted maximal effect; nearly all actives have a fitted effect of over 40% in size
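Here, a 5' biotin and 3' phosphotyrosine-FITC DNA oligonucleotide reports Tdp1 activity: intact substrate bridges AlphaScreen beads, while cleavage leaves a 3' phosphate and drops signal. All incubations at room temperature.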
CtBP-E1A inh: blocks the CtBP interaction with E1A. AlphaScreen GST-E1A/His-CtBP binding, 1536-well; hits give low values. activity change, % (concentration not given with the values). hit rate 0.49% among 340,000. AID 651724; in the data active means activity change below about -65%; inconclusive means mostly about -30% to -63%
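Protein mix (5X: 125 nM each GST-E1A, His-CtBP) was incubated with pinned compound 2 h at 37 deg C in dark, in 50 mM Tris pH 8.0 buffer with 300 mM NaCl. Glutathione donor and nickel acceptor beads followed; AlphaScreen signal read after 1 h.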
Active calls of the source: *; ? = inconclusive; . = no result shown; [ ] = another dose, or the depositor's remark. Unless noted, the call rests on the fitted dose curve; in most records, active means well fitted curve in the direction sought with a large enough effect; inconclusive means small, poorly fitted or top-dose-only effect, or another doubt; inactive means no such curve, though single readings can be large; an effect the other way counts as inactive or inconclusive. On the % scale 0 is the no-effect control and ±100 the full control effect.

SMILES	IL1B secr inh	DT40 TDP1 CPT	Six1-Eya2 blk	DT40 TDP1 no CPT	TDP1 block	CtBP-E1A inh
CCn1c(=O)c(C(=O)NNC(=O)c2ccccc2Br)c(O)c2ccccc21	78.8	?	?	?	5.9%	?
COc1ccccc1N1CCN(C(=O)C2CCN(S(=O)(=O)c3ccc4c(c3)CC(C)N4C(C)=O)CC2)CC1 (configuration not stated)	21.8	?	2.2	11.6µM*	5.2%	-1.9
CC1CC(C)CN(S(=O)(=O)c2ccc(Oc3ccc([N+](=O)[O-])cc3)cc2)C1 (configuration not stated)	6.7	?	-1.4	?	2.3%	4.7
COc1ccc(C(CC(=O)Nc2cc(Cl)c(OC)cc2OC)N2Cc3ccccc3C2=O)cc1 (configuration not stated)	.	?	.	?	0.0%	.
COc1ccc(S(=O)(=O)N(C)c2ccc(OCC(=O)Nc3cc(C)on3)cc2)cc1	-18.3	-4.1%	-1.0	-9.9%	-2.0%	-2.5
Nc1cc(=O)[nH]c(SCc2ccc(Cl)cc2)n1	34.1	-2.1%	-1.5	-25.4%	-2.3%	-0.1
CCOC(=O)N1CCN(C(=O)c2ccc3c(c2)sc2nc(-c4ccc(OC)cc4)cn23)CC1	-20.6	?	-29.8	23.1µM*	3.1%	-3.3
CCCCCCCCCC(=O)N[C@@H]1c2cc(OC)c(OC)cc2C[C@H]1O	0.0	?	2.3	16.4µM*	0.3%[56.1 µM]	1.1
CCOc1ccccc1NC(=O)c1cc(=O)c2ccc(C)cc2o1	.	-1.8%	.	-19.5%	-3.7%	.
c1ccc(-c2cn3nc(-c4ccccc4)c(-c4ccccc4)nc3n2)cc1	-55.3*	?	68.3	?	?	87.2
Cc1cc2c(cc1S(=O)(=O)N1CCN(c3cccc(C(F)(F)F)c3)CC1)OCC(=O)N2	53.7	18.4µM*	-1.0	?	-0.4%	-1.0
Cc1ccc(C(C(=O)NCc2ccco2)N(C(=O)CNC(=O)c2cccs2)c2ccc(C)cc2C)cc1 (configuration not stated)	22.6	29.1µM*	-1.6	6.51µM*	2.0%	9.6
COC1=C(Nc2ccc(O)cc2)C(=O)c2ccccc2C1=O	-64.2*	4.11µM*	?	?	6.8%	?
COc1ccc(CC(=O)NO)cc1	.	-6.5%	.	?	.	.
CN1CCN(C(=O)c2cnn3c(C(F)(F)F)cc(-c4cccs4)nc23)CC1	-2.3	5.6%	1.5	-29.5%	5.1%	-4.3
Cc1ccc(-n2ncc(C(=O)NCCN3CCCC3)c2C2CCN(C(=O)OC(C)(C)C)CC2)cc1C	.	16.4µM*	.	?	5.3%	.
CCOC(=O)C1CCN(C(=O)c2ccc3c(c2)sc2nc(-c4ccc(C)cc4)cn23)CC1	.	-27.2%	.	?	0.0%	.
COc1ccc(NS(=O)(=O)c2ccc(N3CCOCC3)c(NC(=O)C(C)C)c2)cc1	5.2	16.4µM*	10.8	18.4µM*	5.3%	7.5
CCOC(=O)c1ccc(-n2c(CN(CC)CC)nc3ccc([N+](=O)[O-])cc3c2=O)cc1	36.0	18.4µM*	5.8	?	6.9%	0.0
COc1ccccc1C(=O)COC(=O)Cc1c[nH]c2ccccc12	17.5	-18.6%	-14.2	?	5.4%	0.2
O=C(NC1CCCC1)C(c1ccncc1)N(CCCN1CCOCC1)C(=O)c1ccc(-c2ccccc2)[nH]1 (configuration not stated)	?	-15.5%	-1.4	-23.0%	0.0%	.
COc1ccc(C(=O)NC(=S)Nc2cc(C)ccn2)cc1[N+](=O)[O-]	17.3	16.4µM*	-5.5	?	-1.1%	5.1
COC(=O)c1cccnc1-n1c(=O)c2cccnc2n(Cc2cccc([N+](=O)[O-])c2)c1=O	0.0	?	10.3	11.6µM*	5.8%	.
Cc1nc(Nc2nc(CSc3ccc(Cl)cc3)cc(=O)[nH]2)nc2ccccc12	9.5	-25.4%	-1.3	?	1.8%	0.2
CCOC(=O)[C@H]1[C@H]2COc3ccc(Cl)cc3[C@@H]2N2C(=O)c3ccc(Cl)cc3NC(=O)[C@@]12C	-6.8	?	-2.4	18.4µM*	2.9%	-11.6
SMILES	IL1B secr inh	DT40 TDP1 CPT	Six1-Eya2 blk	DT40 TDP1 no CPT	TDP1 block	CtBP-E1A inh
O=C(O)[C@]1(S(=O)(=O)c2ccccc2)C[C@@H]2ON=C(c3cccc(Br)c3)[C@@H]2C1	-13.7	?	-2.6	-20.7%	.	-6.3
CS(=O)(=O)N1CC2CCCN2c2cc(C(F)(F)F)ccc21 (configuration not stated)	-3.7	-16.1%	-6.9	-20.5%	1.8%	-4.3
Cc1ccc(CN2C(=O)C[C@@H](NC(=O)OCC3c4ccccc4-c4ccccc43)C/C=C\C2c2ccc(C)cc2)cc1 (some centres not stated)	-64.8*	?	5.2	?	0.6%[56.1 µM]	14.5
Cn1c(=O)c2c(-c3ccccc3)n(-c3cccc(Br)c3)cc2n(C)c1=O	34.2	9.2µM*	-0.1	8.2µM*	.	4.1
CCOC(=O)c1ccc(NC(=O)C2CCCN(c3ncnc4onc(-c5ccc(F)cc5)c34)C2)cc1 (configuration not stated)	.	20.6µM*	.	14.6µM*	-2.1%	.
CCc1ccc(NC(=O)c2cnn(-c3ccccc3)c2C2CCNCC2)cc1	0.6	-12.1%	-1.6	17.0%	3.5%	-1.7
O=c1c(-c2ccc(Br)cc2)[n+]([O-])c2ccccc2n1OCc1ccccc1	15.1	2.6%	1.2	-4.4%	0.0%	.
CCCCOc1ccc(S(=O)(=O)Nc2cccc(-c3ccc(N4CCOCC4)nn3)c2)cc1	.	20.6µM*	.	?	5.3%	.
Cc1oc(-c2cccc(NC(=O)c3ccccn3)c2)nc1CNC(=O)c1cc(F)c(F)cc1F	.	-9.7%[9.04 µM]	.	-14.5%	.	.
COc1ccccc1-c1nccc(NC2CCNCC2)n1	.	-3.0%	.	-0.2%	.	.
C=CCn1c(SCC(=O)Nc2sccc2C(N)=O)nc2sc(CC)cc2c1=O	-29.8	?	-0.9	25.9µM*	4.5%	-5.0
CCOc1ccccc1/C=N\Nc1cnn(Cc2ccccc2)c(=O)c1Cl	?	23.1µM*	-3.3	?	6.2%	2.2
Nc1c(C(=O)c2ccc(Br)s2)oc2ccccc12	2.4	0.1%	19.7	-6.6%	-6.2%	7.8
Cc1cccn2c(=O)c3cc(C(=O)NCc4ccco4)c(=N)n(C(C)C)c3nc12	-29.9	-26.1%	-7.4	-28.3%	4.4%	-19.3

Compound activity from PubChem BioAssay.
